Rows were chosen to be rich in hits. Some 4% of all compounds tested hit in one or more screens of this group.
TRPM1 prom inh – inhibitors of MITF-driven TRPM1 promoter in melanoma cells | 330,000 compounds, 0.83% hits | inhibition, % at 12.5 µM | SK-MEL-5 TRPM1 promoter luciferase, 24 h;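 active means mean inhibition across replicates of 60% or more, whatever share of single replicates reaches that level; inconclusive means some that reach 60%, reason not given; inactive means mean inhibition across replicates below 60%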
esBAF inh – blocks esBAF chromatin remodeling in mouse ES cells. reporter increase, % at 12.5 µM. Bmi1-luciferase knock-in reporter, 24 h; 100% = twice the neutral-well signal. 350,000 compounds, 2% hits; in the data active means activation above about 40%; inconclusive means no clear call, values can overlap the other calls;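 further: 0% = median of the plate's neutral control wells and 100% = double that signal; a rise in the Bmi1 reporter signal indicates esBAF inhibition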
MITF act – activators of MITF-driven TRPM1 promoter activity in SK-MEL-5 cells. SK-MEL-5 TRPM1-promoter luciferase, 24 h; % of positive control, neutral wells = 0. activation, % at 12.5 µM. 300,000 compounds, 0.75% hits;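 active means mean activation of at least 80% with every replicate also reaching 80%; inconclusive means mean reaches 80% but some replicate falls short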;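 further: 0% = neutral control wells and 100% = parthenolide positive control wells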
PAX8 inh HTS – lowers PAX8-driven luciferase in RMG-I cells. inhibition, % at 12.6 µM. 360,000 compounds, 1.2% hits. AID 652154. RMG-I TPO-luciferase reporter, SteadyGlo, 24 h;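 active means mean replicate inhibition at least 60% with every replicate also reaching 60%; inconclusive means only one of the two criteria is met; inactive means mean below 60% and not all replicates reaching 60%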;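 further: luciferase light reporting Pax8 driven TPO promoter activity; plate controls were median of neutral control wells for no effect and mitoxantrone controls for full effect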
Wnt act – activates Wnt/beta-catenin signaling in a reporter cell assay; 300,000 compounds, 1.2% hits; activation, % at 9.35 µM; activator, plate reader; AID 743398; in the data active means activation above about 30%, passing the limit was not always enough; inconclusive means no clear call, values can overlap the other calls;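 further: 0% = neutral control wells and 100% = positive control wells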
EWS-Fli inh – blocks EWS/Fli oncoprotein-driven transcription; A673 NR0B1-luciferase reporter, viability-normalised; inhibition, % at 12.6 µM; 350,000 compounds, 0.67% hits;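 active means mean inhibition of at least 50% after viability correction, with every replicate also passing that limit; inconclusive means mean reaches 50% but only one of two replicates passes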;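 further: firefly luciferase signal divided by Alamar Blue viability fluorescence both relative to DMSO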
* = called active by the depositor.

What do the screens show for `O=C(Nc1ccc(Br)cc1)c1ccco1`?
TRPM1 prom inh: -88.2; esBAF inh: 71.0*; MITF act: 90.8*; Wnt act: 23.0; EWS-Fli inh: -90.3

What do the screens show for `O=C(CCS(=O)(=O)c1ccccc1Cl)NC1CCCCCC1`?
TRPM1 prom inh: -46.2; esBAF inh: 49.0*; MITF act: 51.5; PAX8 inh HTS: -72.6; Wnt act: 20.6; EWS-Fli inh: -62.2

What do the screens show for `CC[n+]1c(/C=C/N(C)c2ccccc2)n(-c2ccccc2)c2ccc(-c3nc4ccccc4s3)cc21`?
TRPM1 prom inh: 90.5*; esBAF inh: -47.2

What do the screens show for `COc1cc(C)ccc1OCc1cc(C(=O)N2CCC(c3ccc(F)cc3)C2)no1` (stereo not drawn)?
TRPM1 prom inh: -77.1; esBAF inh: 81.7*; MITF act: 82.2*; PAX8 inh HTS: -211.9; Wnt act: 40.9*

What do the screens show for `O=c1c2ccccc2nc(-c2ccco2)n1-c1nc2ccccc2s1`?
TRPM1 prom inh: 6.9; MITF act: -8.7; PAX8 inh HTS: 12.9; Wnt act: 4.7

How did O=C(C[C@@H]1C=C[C@H](NC(=O)Cc2cccnc2)[C@H](CO)O1)Nc1ccc(-c2ccccc2)cc1 do in these assays?
PAX8 inh HTS: 23.0; EWS-Fli inh: -23.3

Results for C[C@H](O)C#Cc1ccc2c(c1)O[C@@H](CN(C)C)[C@@H](C)CN([C@H](C)CO)S2(=O)=O ?
esBAF inh: -1.4; PAX8 inh HTS: -7.8; EWS-Fli inh: 7.3

What do the screens show for `O=C(Nc1ccccc1)N[C@H]1CC[C@@H](CCn2cc(-c3ccccc3F)nn2)O[C@H]1CO`?
EWS-Fli inh: -4.0

How did Cc1ccc(C(=O)/C=C/Nc2ccc([N+](=O)[O-])cc2Br)cc1 do in these assays?
TRPM1 prom inh: -85.5; esBAF inh: inconclusive; MITF act: 86.9*; Wnt act: 10.6

How did N#C[C@H]1[C@H](c2ccccc2-c2cccc(F)c2)[C@@H](CO)N1C(=O)C1CC1 do in these assays?
EWS-Fli inh: 5.6

What do the screens show for `O=C(Nc1ccccc1)N1CCCCN2[C@H](C1)[C@@H](c1ccc(-c3ccccc3)cc1)[C@@H]2CO`?
PAX8 inh HTS: 26.9; EWS-Fli inh: -3.1

What do the screens show for `COC(=O)C[C@@H]1CC[C@@H]2[C@H](COc3ccc(NC(=O)Nc4ccc(C)cc4)cc3C(=O)N2C)O1`?
esBAF inh: 15.8; PAX8 inh HTS: -14.5; EWS-Fli inh: -25.8

Results for Cc1ccn2c(Nc3ccccc3C)c(-c3ccccn3)nc2c1 ?
TRPM1 prom inh: 42.2; esBAF inh: -19.8; MITF act: -36.8; PAX8 inh HTS: 13.1; Wnt act: -9.8; EWS-Fli inh: 18.7

Results for Cc1ccc(Cl)cc1N1CCN(C(=O)c2cn(C)c(=O)c3c2c2ccccc2n3C)CC1 ?
TRPM1 prom inh: -3.0; esBAF inh: 0.6; MITF act: 2.4; Wnt act: -8.2; EWS-Fli inh: 54.3*

Results for CN(C)c1cccc(N(C)C)c1CNC(=O)NC(=O)c1c(F)cccc1F ?
TRPM1 prom inh: -0.1; esBAF inh: -1.8; MITF act: 0.4; PAX8 inh HTS: 11.2; Wnt act: -0.2; EWS-Fli inh: -1.7

How did Cc1ccc(-n2nc3c(n2)/C(=N/O)CC/C3=N\O)cc1 do in these assays?
TRPM1 prom inh: -25.8; esBAF inh: 20.6; MITF act: 24.5; Wnt act: 42.6*

How did C[C@@H]1CN([C@@H](C)CO)S(=O)(=O)c2ccc(-c3ccncc3)cc2O[C@@H]1CN(C)C(=O)CN(C)C do in these assays?
esBAF inh: -6.0; PAX8 inh HTS: -0.2; EWS-Fli inh: -9.1

How did Cc1nc(-c2ccc(NC(=O)Cc3ccccc3)cc2)cs1 do in these assays?
TRPM1 prom inh: -59.8; esBAF inh: 48.6*; MITF act: 65.0; PAX8 inh HTS: -166.1; Wnt act: 4.5; EWS-Fli inh: -106.4

Results for O=C(Nc1ccc2c(c1)oc1ccccc12)c1ccc(Br)o1 ?
TRPM1 prom inh: -73.7; esBAF inh: 83.0*; MITF act: 76.2; Wnt act: -1.6

Results for Oc1ccccc1-c1cc(C(F)(F)C(F)F)nc(-c2ccccc2)n1 ?
TRPM1 prom inh: 10.4; esBAF inh: -7.3; MITF act: -7.7

How did Cc1ccc(SCc2cn3c(C)csc3n2)cc1 do in these assays?
TRPM1 prom inh: -80.4; esBAF inh: 6.6; MITF act: 84.0*; Wnt act: 1.0; EWS-Fli inh: 11.5

What do the screens show for `Cc1ccc(Nc2nc(N)nc(COC(=O)c3ccc(Br)o3)n2)cc1`?
TRPM1 prom inh: -44.5; esBAF inh: 28.7; MITF act: 47.7; PAX8 inh HTS: -65.1; Wnt act: -4.8; EWS-Fli inh: -43.7

Results for CCSC1(SCC)N=C(N)C2(C#N)C(c3ccc(F)cc3)C12C#N (stereo not drawn) ?
TRPM1 prom inh: 82.2*; esBAF inh: 0.1; MITF act: -82.4

What do the screens show for `Cc1cc2oc(C(=O)Nc3nonc3C)c(C)c2cc1Cl`?
TRPM1 prom inh: -51.9; esBAF inh: 43.8*; MITF act: 54.1; PAX8 inh HTS: -39.2; Wnt act: 26.3; EWS-Fli inh: -96.5

What do the screens show for `CCCCNC(=O)c1nnn(-c2ccccc2)c1N`?
TRPM1 prom inh: -30.8; esBAF inh: 43.2*; MITF act: 29.6

Results for CCN1CCN(Cc2ccc(NC(=O)c3cc(NC(=O)c4cc(C)on4)cc(OC)c3)cc2C(F)(F)F)CC1 ?
TRPM1 prom inh: 49.5; esBAF inh: -4.8; MITF act: -48.0; PAX8 inh HTS: 11.7; Wnt act: -1.6; EWS-Fli inh: 9.7

How did C/C(=N\Nc1ccc([N+](=O)[O-])cc1)c1ccc(N)cc1 do in these assays?
TRPM1 prom inh: -75.6; esBAF inh: -5.3; MITF act: 76.2; PAX8 inh HTS: 29.4; Wnt act: 8.9; EWS-Fli inh: -13.6

How did COc1cc(C(=O)Nc2ccc3c(c2)OCCO3)ccc1OC(C)C do in these assays?
TRPM1 prom inh: -71.6; esBAF inh: inconclusive; MITF act: 74.6

What do the screens show for `COc1ccc(C(=O)N(C)C(C)c2nccs2)cc1OC1CCN(C(C)=O)CC1` (stereo not drawn)?
esBAF inh: 0.3; PAX8 inh HTS: -7.7; Wnt act: -2.1; EWS-Fli inh: 5.3

How did O=C(/C=C/Nc1cccc(C(F)(F)F)c1)c1ccc(Oc2ncccn2)cc1 do in these assays?
TRPM1 prom inh: -37.4; esBAF inh: 49.4*; MITF act: 29.8

What do the screens show for `CCCc1nc2c3ccccc3ccn2c1Cc1cccc(F)c1`?
esBAF inh: 45.8*; PAX8 inh HTS: -53.7; Wnt act: 14.2; EWS-Fli inh: -36.2

How did COc1ccc2oc(C(=O)NN3C(C)CCCC3C)c(C)c2c1 (stereo not drawn) do in these assays?
TRPM1 prom inh: 0.2; MITF act: 2.5; PAX8 inh HTS: 2.9; Wnt act: 1.5; EWS-Fli inh: 3.7

Results for N=C1C(c2nc3ccccc3[nH]2)=C(O)CN1c1ccc(CC(=O)O)cc1 ?
TRPM1 prom inh: 4.3; esBAF inh: -9.7; MITF act: -3.0

Screening results as filed in PubChem.
